# Results reported in PubChem BioAssay (EPA / NIEHS).
# Activity calls are given as the source filed them. Rule for the calls: active = hit-call score of the fitted dose curve at least 0.9, where 1 is the maximum; inactive = score below 0.9.
# Assay: ATG_AP_1_CIS: Attagene CIS-FACTORIAL HepG2 Assay for human Activator Protein 1 (AP-1) (AID 2282931)
# Details: HepG2 Attagene cis-factorial AP-1 reporter mRNA; actives raise or lower the signal
# Procedure: ATG_CIS is a cell-based, multiplexed-readout assay that uses HepG2, a human liver cell line, with measurements taken at 24 hours after chemical dosing in a 24-well plate.ATG_AP_1_CIS is one of 52 assay component(s) measured or calculated from the ATG_CIS assay. It is designed to make measurements of mRNA induction, a form of inducible reporter, as detected with fluorescence intensity signals by Reverse transcription polymerase chain reaction (RT-PCR) and Capillary electrophoresis technology.Data from the assay component ATG_AP_1_CIS was analyzed into 1 assay endpoint. This assay endpoint, ATG_AP_1_CIS, was analyzed with bidirectional fitting relative to DMSO as the negative control and baseline of activity. Using a type of inducible reporter, measures of mRNA for gain or loss-of-signal activity can be used to understand the reporter gene at the transcription factor-level as they relate to the gene FOS and JUN. Furthermore, this assay endpoint can be referred to as a primary readout, because this assay has produced multiple assay endpoints where this one serves a reporter gene function. To generalize the intended target to other relatable targets, this assay endpoint is annotated to the dna binding intended target family, where the subfamily is basic leucine zipper.
# Human liver HepG2 cells are transiently transfected with multiple reporter transcription units (MRTUs) in 6-well plates using FuGene 6 reagent (Roche; 3 ml FuGene/1 mg DNA). The MRTU constructs are regulated by a cis-regulating element (promoter). […] A major difference between the CIS and TRANS system is that in CIS activities of endogenous TFs are measured, whereas the TRANS assay evaluates changes in activities of exogenous, chimeric NR-Gal4 proteins. […] At the end of 24 hour incubation, total RNA was isolated using TriZol reagent (Invitrogen). The isolated RNA is then reverse-transcribed using oligo(dT) primer and Mo-MLV reverse transcriptase (Invitrogen) with DNAse I (Ambion) treatment for 30 min. The one-tenth of the produced cDNA was amplified by PCR using Taq DNA polymerase (Invitrogen) and two reporter sequence-specific primers. The PCR products were fluorescently labeled by primer extension with 6-arboxyfluorescein (6-FAM) 5'-labeled reporter sequence-specific primer (2 min at 95 C, 20 s at 68 C and 10 min at 72 C) and these products were digested with 5U of HpaI (New England Biolabs) for 2h at 37 C. The fragments were purified using Qiaquick PCR columns (Qiagen), analyzed on an ABI 3130xL genetic analyzer (Applied Biosystems) with peak positions identified by using a set of X-rhodamine (ROX)-labeled MapMarker1000 molecular weight standards (BioVentures). The raw capillary electrophoresis data was processed using Attagraph software (Attagene).
Structure (SMILES),outcome,AC50
CCCCCc1ccc(Cl)cc1,inactive,–
Nc1ncn([C@@H]2O[C@H](CO)[C@@H](O)[C@H]2O)c(=O)n1,inactive,–
CCCCC(CC)COC(=O)c1ccccc1 (stereo not given),inactive,–
N=c1ccn2c(n1)O[C@H]1[C@H](O)[C@@H](CO)O[C@H]12,inactive,–
c1ccc(-c2ccccn2)nc1,inactive,–
COCc1c(C(C)C)nc(C(C)C)c(/C=C/[C@@H](O)C[C@@H](O)CC(=O)O)c1-c1ccc(F)cc1,inactive,–
N#CCc1ccc(Cl)cc1Cl,inactive,–
C=C1[C@H]2CC[C@@H]3[C@H]2C(C)(C)CCC[C@]13C,inactive,–
CCCCCC(C)O (stereo not given),inactive,–
CCN(CC)c1ccc(C(=O)c2ccccc2C(=O)O)c(O)c1,inactive,–
C=C(C)[C@@H]1CCC2=CCC[C@@H](C)[C@]2(C)C1,–,100 µM (active)
O=c1cc[nH]c(=S)[nH]1,inactive,–
CC(=O)[C@H]1[C@H](C#N)C[C@H]2[C@@H]3CC=C4C[C@@H](O)CC[C@]4(C)[C@H]3CC[C@@]21C,inactive,–
CC=CC(F)(F)C(F)(F)C(F)(F)F,inactive,–
CCOC(=O)c1ccccc1C(=C1C=C(Br)C(=O)C(Br)=C1)c1cc(Br)c(O)c(Br)c1,–,51.7 µM (active)
CCO[Si](C)(OCC)OCC,inactive,–
Nc1ccc(Cl)cc1Cl,inactive,–
C[Si](C)(C)O[Si](O)(O)O,inactive,–
O=C(Nc1ccccc1SSc1ccccc1NC(=O)c1ccccc1)c1ccccc1,–,62.4 µM (active)
CO[Si](OC)(OC)c1ccccc1,inactive,–

Structure (SMILES),outcome,AC50
CCCCCCCCCCOC(C)=O,inactive,–
COc1cc(NC(=O)CC(C)=O)c(OC)cc1Cl,inactive,–
Cc1ccc2c(c1)C(=O)c1ccccc1C2=O,inactive,–
O=C(Oc1ccccc1)c1ccc2ccccc2c1O,–,97.4 µM (active)
S=C(NC1CCCCC1)NC1CCCCC1,inactive,–
COC(=O)c1ccccc1OC,inactive,–
Clc1nc2ccccc2s1,inactive,–
CC(=O)Oc1ccc(C)cc1,inactive,–
O=C1C(N(CO)C(=O)NCO)N(CO)C(=O)N1CO (stereo not given),inactive,–
CCO[Si](CCCN=C=O)(OCC)OCC,inactive,–
Cc1cc(C)c(C)cc1C,inactive,–
CN1C(=O)N(C)C(O)C1O (stereo not given),inactive,–
CCCCCCC(O)CO (stereo not given),inactive,–
COc1ccc(C(Cl)=C(c2ccc(OC)cc2)c2ccc(OC)cc2)cc1,inactive,–
O=C(O)C(c1ccc(Cl)cc1)c1ccc(Cl)cc1,inactive,–
CCC(CO)CO,inactive,–
C=CC(=O)OCCOC1C2CCC1C1CC=CC12 (stereo not given),inactive,–
CCCCCCCCCCc1ccccc1,inactive,–
CCCCC/C=C\C/C=C\CCCCCCCC(=O)OC,–,132 µM (active)
O=[N+]([O-])c1ccc(CO)cc1,inactive,–
